Experimental data reported in PubChem BioAssay (NCATS).
Records with an inconclusive call do not appear. A call without a number means that no potency is given here. Unmarked numbers belong to inactive results. Active and inactive are the calls of the source. Calls come from the whole dose curve; as a rule, active = well fitted inhibition curve with a large enough effect; inconclusive = small, poorly fitted or top-dose-only effect; inactive = flat fitted curve, though single readings scatter.

What was measured:
Assay in all cases: qHTS profiling for inhibitors of Plasmodium falciparum proliferation (AID 504749); note: nearly all actives have a fitted effect of over 60% in size
Conditions in all cases: P. falciparum in erythrocytes, SYBR Green DNA, 72 h; series mostly up to 28.7 µM
CP194 = test system: CP194
Procedure, shortened: (§1)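 SYBR Green fluorescence (ex 485 nm, em 535 nm) reports parasite DNA after 72 h compound exposure of infected red cells at 0.3% parasitemia, 2.5% hematocrit; signal normalized to 0.29 uM artemisinin and vehicle wells.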

CP201 = test system: CP201
Procedure, shortened: as §1

CP203 = test system: CP203
Procedure, shortened: as §1

CP211 = test system: CP211
Procedure, shortened: as §1

CP215 = test system: CP215
Procedure, shortened: as §1

CP217 = test system: CP217
Procedure, shortened: as §1

CP237 = test system: CP237
Procedure, shortened: as §1

CP238 = test system: CP238
Procedure, shortened: as §1

CP247 = test system: CP247
Procedure, shortened: as §1

CP250 = test system: CP250
Procedure, shortened: as §1

CP252 = test system: CP252
Procedure, shortened: as §1

CP256 = test system: CP256
Procedure, shortened: as §1

CP260 = test system: CP260
Procedure, shortened: as §1

CP262 = test system: CP262
Procedure, shortened: as §1

CP265 = test system: CP265
Procedure, shortened: as §1

CP266 = test system: CP266
Procedure, shortened: as §1

CP268 = test system: CP268
Procedure, shortened: as §1

CP269 = test system: CP269
Procedure, shortened: as §1

CP286 = test system: CP286
Procedure, shortened: as §1

CP291 = test system: CP291
Procedure, shortened: as §1
Potency is the fitted concentration of half-maximal effect.

Compound | Potency (CP194) | Potency (CP201) | Potency (CP203) | Potency (CP211) | Potency (CP215) | Potency (CP217) | Potency (CP237) | Potency (CP238) | Potency (CP247) | Potency (CP250) | Potency (CP252) | Potency (CP256) | Potency (CP260) | Potency (CP262) | Potency (CP265) | outcome (CP266) | Potency (CP268) | Potency (CP269) | Potency (CP286) | Potency (CP291)
CN1C(=O)CC(=O)N(c2ccccc2)c2cc(Cl)ccc21 | inactive | inactive | inactive | inactive | inactive | inactive | inactive | inactive | inactive | inactive | inactive | inactive | inactive | inactive | inactive | inactive | inactive | inactive | inactive | inactive
Clc1cccc(SC2CCNCC2)n1 | inactive | inactive | inactive | inactive | inactive | inactive | inactive | inactive | inactive | inactive | inactive | inactive | inactive | inactive | inactive | inactive | inactive | inactive | inactive | –
Nc1nc(N)nc(NC2CC2)n1 | inactive | inactive | inactive | inactive | inactive | inactive | inactive | inactive | inactive | inactive | inactive | inactive | inactive | inactive | inactive | inactive | inactive | inactive | inactive | inactive
CCOC(=O)CC(SP(=S)(OC)OC)C(=O)OCC (stereo unspecified) | inactive | inactive | inactive | inactive | inactive | inactive | inactive | inactive | inactive | inactive | inactive | inactive | inactive | inactive | inactive | – | inactive | inactive | inactive | inactive
COC1CC(=C(c2cccs2)c2cccs2)C[N+](C)(C)C1 (stereo unspecified) | – | – | 12 µM (active) | – | – | 6.31 µM (active) | 11.2 µM (active) | 6.31 µM (active) | 5.01 µM (active) | 10 µM (active) | 4.47 µM (active) | 4.47 µM (active) | 5.62 µM (active) | – | 4.47 µM (active) | – | – | 10.7 µM (active) | 11.2 µM (active) | –
CCCCCCCCCC(=O)O[C@H]1CC[C@H]2[C@@H]3CCC4=CC(=O)CC[C@@H]4[C@H]3CC[C@]12C | inactive | inactive | inactive | inactive | inactive | inactive | inactive | inactive | inactive | inactive | inactive | inactive | – | inactive | inactive | inactive | inactive | inactive | – | inactive
O=C(N/N=C/c1ccc([N+](=O)[O-])o1)c1cc([N+](=O)[O-])cc([N+](=O)[O-])c1O | – | – | – | – | – | 0.0028 µM (active) | – | 0.0708 µM (active) | 0.02 µM (active) | 0.1 µM (active) | – | 0.251 µM (active) | – | – | 2.24 µM (active) | – | – | – | – | –
O=C(O)CCCc1ccc(N(CCCl)CCCl)cc1 | inactive | inactive | inactive | inactive | inactive | inactive | inactive | inactive | inactive | – | inactive | inactive | inactive | inactive | inactive | inactive | inactive | inactive | inactive | inactive
O=C1Nc2ccc(Cl)cc2C(c2ccccc2)=NC1O (stereo unspecified) | inactive | inactive | inactive | inactive | – | inactive | inactive | inactive | inactive | inactive | inactive | inactive | inactive | inactive | inactive | inactive | inactive | inactive | inactive | inactive
O=C1Nc2ccc(Cl)cc2C(c2ccccc2Cl)=NC1O (stereo unspecified) | inactive | inactive | inactive | inactive | – | inactive | inactive | inactive | inactive | inactive | inactive | inactive | inactive | – | inactive | inactive | inactive | inactive | inactive | inactive
CCCC(C)(COC(N)=O)COC(N)=O | inactive | inactive | inactive | inactive | – | inactive | inactive | inactive | inactive | inactive | inactive | inactive | inactive | inactive | inactive | inactive | inactive | inactive | inactive | –
CN1C(=O)C(O)N=C(c2ccccc2)c2cc(Cl)ccc21 (stereo unspecified) | inactive | inactive | inactive | inactive | – | inactive | inactive | inactive | inactive | inactive | inactive | inactive | inactive | inactive | inactive | – | inactive | inactive | inactive | inactive
O=C1c2ccccc2C(=O)C1C(=O)C(c1ccccc1)c1ccccc1 | inactive | – | inactive | inactive | inactive | inactive | inactive | inactive | inactive | inactive | inactive | inactive | – | inactive | inactive | inactive | inactive | inactive | inactive | inactive
NC(=O)c1cc([N+](=O)[O-])cc([N+](=O)[O-])c1 | inactive | inactive | inactive | – | inactive | – | – | inactive | – | – | – | inactive | – | – | – | inactive | inactive | – | inactive | inactive
CCOP(=S)(OCC)Oc1ccc2c(C)c(Cl)c(=O)oc2c1 | – | – | – | – | – | – | – | – | inactive | – | – | – | – | inactive | – | – | – | – | 10 µM (active) | –
CN1CCC(O)(c2ccc(F)cc2)C(C(=O)c2ccc(F)cc2)C1 (stereo unspecified) | inactive | inactive | inactive | inactive | inactive | inactive | inactive | inactive | inactive | inactive | inactive | inactive | – | inactive | inactive | inactive | inactive | inactive | inactive | inactive
